# Among all 330,000 compounds or so, about 7,700 (2.3%) were called active. About 26% were inconclusive and are not listed. The sample as a whole holds a higher share of actives than the screen did. Values without a mark were called inactive. The call rests on the fitted dose curve; in most records, active means well fitted inhibition curve with a large enough effect; inconclusive means small, poorly fitted or top-dose-only effect, or effect the other way; inactive means flat fitted curve, though single readings scatter.
# Test: qHTS screen for small molecules that inhibit ELG1-dependent DNA repair in human embryonic kidney (HEK293T) cells expressing luciferase-tagged ELG1; further: nearly all actives have a fitted effect of over 55% in size
# Conditions: HEK293T ELG1-luciferase reporter, luminescence, 16 h, DNA damage induced by 5-fluorouridine; series mostly up to 46.1 µM; activity change, negative = inhibition: at the top concentration
# How it was run: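 5-Fluorouridine DNA damage + compound/DMSO, 2,000 cells/well, 16 h, 37 °C/5% CO2. ONE-Glo, 30 min RT, luminescence. Readout = decrease in reporter signal.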
# On the % scale 0 is the no-effect control and ±100 the full control effect; potency means the concentration at half of the fitted maximal effect.
SMILES,"activity change, negative = inhibition [%]",Potency
CN(c1ccccc1)S(=O)(=O)c1ccc(Cl)c(C(=O)NCCc2c[nH]c3ccccc23)c1,,18.4 µM (active)
COc1ccc2c(c1OC)C(=O)OC2Nc1nc(-c2ccccc2)cs1 (centres undefined),,9.2 µM (active)
Cc1ccc(C(=O)Nc2ncccc2C)cc1S(=O)(=O)N1CCOCC1,17.9,
O=C(NCc1cccs1)C1CCN(S(=O)(=O)c2ccc(Cl)cc2)CC1,8.41,
N#Cc1c(-c2ccccc2)nc(SCc2ccc([N+](=O)[O-])cc2)[nH]c1=O,-0.721,
Cc1nnc(N/N=C/c2ccccn2)[nH]c1=O,,0.92 µM (active)
O=C(CSc1ccc2nnc(-c3ccccc3)n2n1)N1CCCc2ccccc21,,25.9 µM (active)
O=[N+]([O-])c1ccccc1Nc1ccc(O)cc1,-19,
Cc1ccc(C(=O)OCC(=O)Nc2ccc(Cl)cn2)cc1S(=O)(=O)N1CCOCC1,11.3,
COc1ccc2[nH]c(C(=O)N3CCN(C)CC3)c(C)c2c1,15.2,
CCN(c1ccccc1)S(=O)(=O)c1cccc(C(=O)NCc2ccccc2CN2CCOCC2)c1,,11.6 µM (active)
COc1ccc(NS(=O)(=O)c2ccc(C)c(C(=O)NCC(c3cccs3)N3CCOCC3)c2)cc1 (centres undefined),8.71,
O=S(=O)(c1ccc(SCc2ccc(Br)cc2)nc1)N1CCOCC1,2.85,
COc1cc2c(cc1OC)CN(C(=O)c1cc(=O)c3ccccc3o1)CC2,,8.2 µM (active)
COc1ccccc1NC(=O)c1cc(Cl)nc2ccccc12,-10.3,
Cc1[nH]c2ccccc2c1C(=O)C(C)Sc1nnc(C2CC2)o1 (centres undefined),8.65,
c1coc(CNc2ncnc3ccccc23)c1,9.04,
Cc1ncn(C23CC4CC(CC(O)(C4)C2)C3)n1,3.68,
O=C(CCl)NNc1nc(-c2ccccc2)c2cc(Cl)ccc2n1,4.46,
O=[N+]([O-])c1ccc(N2CCN(c3ccc(O)cc3)CC2)c(Cl)c1,,23.1 µM (active)
COc1ccc(NC(=S)NC2CCS(=O)(=O)C2)cc1 (centres undefined),-1.15,
c1ccc(-c2cc3c(NCC4COc5ccccc5O4)ncnc3s2)cc1 (centres undefined),,20.6 µM (active)

SMILES,"activity change, negative = inhibition [%]",Potency
Cc1cccn2c(=O)c(/C=C(\C#N)C(N)=O)c(N3CCCCCC3)nc12,-28,
Cc1cccc(NS(=O)(=O)c2ccc(C)c(C(=O)NCc3cccnc3)c2)c1,-4.62,
CC(=O)Nc1ccc(S(=O)(=O)NCC(=O)OCC(=O)c2ccc[nH]2)cc1,9.79,
Fc1ccc(/C=N/n2c(COc3ccccc3)n[nH]c2=S)cc1,-4.36,
O=C(NC1CCCCCC1)C1CCN(C(=O)c2ccc(Cl)cc2)CC1,0.0569,
O=C(CSc1nc2ccc(Nc3nc(N4CCOCC4)nc(N4CCOCC4)n3)cc2s1)NCc1ccco1,,2.59 µM (active)
C#CCOCCOCCOCCNc1nc(N2CCN(C(=O)[C@H](CCC(=O)O)n3cc(CN)nn3)CC2)nc(N2CCN(C(=O)[C@H](CCC(=O)O)n3cc(CN)nn3)CC2)n1,7.9,
CCCCn1nc(C(=O)OCC(=O)Nc2sccc2C(N)=O)c2ccccc2c1=O,10.7,
O=S(=O)(NCC1CN(S(=O)(=O)c2ccc3c(c2)OCCO3)C1)c1c(F)cccc1F,19.5,
Cc1cccc(NC(=O)c2nnn(-c3cccc(C(F)(F)F)c3)c2N)c1,57.7,
Cc1ccc(NC(=O)c2ccccn2)cc1S(=O)(=O)N1CCOCC1,5.46,
COc1ccccc1Oc1ccc(S(=O)(=O)Nc2cccnc2)cc1,-14.3,
CC(Nc1nc(C(F)(F)F)nc2ccccc12)c1cccs1 (centres undefined),-9.25,
Cc1cc(C)n2nc(C(=O)Nc3cccc(S(=O)(=O)N4CCOCC4)c3)nc2n1,14.6,
CC1C(=O)C(C)C(c2ccc(O)cc2)NC1c1ccc(O)cc1 (centres undefined),18.1,
CC(=O)Oc1ccc2c(=O)oc(-c3ccc([N+](=O)[O-])cc3)nc2c1,-0.71,
CCOC(=O)c1ccc(N/C(=N/S(=O)(=O)c2ccccc2)c2ccccc2)cc1,-24.7,
Cc1cc(=O)oc2c3c(cc(OCC(=O)N[C@H](C(=O)O)c4ccccc4)c12)OC(C)(C)CC3,-12.2,
C=CCn1c(CSc2nc3ccccc3s2)nnc1SCC(=O)NCc1ccco1,4.59,
O=C(NCc1ccccc1)c1ccc(S(=O)(=O)Nc2cccc(C(F)(F)F)c2)cc1,,13 µM (active)
CSc1ncccc1C(=O)Nc1cccc(S(=O)(=O)N2CCOCC2)c1,13.4,
Cc1cc(Nc2ccc(Cl)cc2)nc(N2CCOCC2)n1,-11.5,

SMILES,"activity change, negative = inhibition [%]",Potency
CC1CCN(C(=O)c2cccc(S(=O)(=O)N3CCCc4ccccc43)c2)CC1,16,
Nc1ncnc2c1ncn2[C@@H]1O[C@H](CNCc2cccn2-c2nccs2)[C@@H](O)[C@H]1O,17.2,
C[C@H](CO)N1C[C@H](C)[C@@H](CN(C)Cc2ccc(-c3ccccc3)cc2)Oc2ccc(NC(=O)Cn3cnnn3)cc2C1=O,-17.5,
COc1ccc(OC)c(/C(C)=N\NC(=O)c2cc3cc(Cl)ccc3n2C)c1,,16.4 µM (active)
COc1ccc(C(CCN(Cc2ccc(OC)c(OC)c2)C(=O)CCl)c2ccccc2)cc1 (centres undefined),,20.6 µM (active)
Cc1ccc(S(=O)(=O)NC[C@H]2O[C@@H](n3cnc4c(N)ncnc43)[C@H](O)[C@@H]2O)s1,1.49,
CCCNC(=O)Nc1ccccc1C(=O)Nc1ccc(OC)cc1,23.7,
COc1ccc(Br)cc1CN(C)C(=O)C1CC(=O)N(C2CCCC2)C1 (centres undefined),-4.6,
O=C(CNC(=O)c1n[nH]c2ccccc12)Nc1cc(Cl)ccc1Cl,2.2,
CCOC(=O)C1CCN(Cc2c(C(=O)N3CCOCC3)nc3c(C)cccn23)CC1,-5.05,
Cc1cc(N/N=C/c2ccccc2F)c2ccccc2n1,4.96,
CCS(=O)(=O)NCCc1ccc(OC)c(OC)c1,-10.4,
O=C(OCC(=O)N1CCN(c2ccccc2)CC1)c1ccc([N+](=O)[O-])s1,2.44,
COCCCNc1nc2c(-c3cccc(C(F)(F)F)c3)nnn2c2ccccc12,10.1,
CN(C)c1ccnc2sc3c(=O)n(Cc4ccccc4)cnc3c12,,4.61 µM (active)
O=C(Cn1cnc2c(OCc3ccccc3)ncnc21)NCCCn1ccnc1,13.1,
COc1cccc(NC(=O)c2cc(S(=O)(=O)N3CCc4ccccc43)cn2C)c1,13.6,
O=C(Nc1cc(-c2nc3ncccc3o2)ccc1Cl)c1ccco1,-14.8,
O=C(CN1CCCCCC1)Nc1ccc(S(=O)(=O)N2CCCCC2)cc1,0.957,
COc1cccc(NC(=O)CN2CCN(CC(=O)Nc3ccccc3Cl)CC2)c1,-15.9,
